Compound activity as filed in PubChem BioAssay.
ssDAF-12 act: S. stercoralis DAF-12 nuclear receptor activators, primary screen, cell-based, luminescence, HEK293, GRIP1 co-expression, lit1-tk-luc | Nuclear hormone receptor DAF-12 (Strongyloides stercoralis) | HEK293 ssDAF-12/GRIP1 lit1-tk-luc reporter; % of 3 µM dafachronic acid response | activation, % at 6.8 µM | 370,000 compounds, 1% hits;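 active = activation above the mean over all tested compounds plus 3 SD, cut at about 0.9% in these data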;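 note: 0% = DMSO-only wells and 100% = 3 µM delta7-dafachronic acid wells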
hcDAF-12 act: H. contortus DAF-12 nuclear receptor activators, primary screen, cell-based, luminescence, HEK293, lit1-tk-luc reporter | 370,000 compounds, 1.4% hits | HEK293 hcDAF-12 lit1-tk-luc reporter; 0% DMSO, 100% Δ7-dafachronic acid | activation, % at 6.8 µM | AID 652067, 2013;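 active = activation above the mean of all tested compounds plus 3 SD, cut at about 5.5% in these data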;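 note: 100% = response to 3 µM Δ7-dafachronic acid high control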
DAX1 inh-1: DAX1 (NR0B1) inhibitors on StAR promoter, primary screen, cell-based, luminescence, SF-1 (NR5A1), full-length DAX-1 | HEK293T StAR-luciferase reporter, SF-1/DAX-1 repression relief | inhibition, % at 6.8 µM | 370,000 compounds, 1.1% hits | AID 652010, 2013;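 active = inhibition above the mean over all tested compounds plus 3 SD, cut at about 3.6% in these data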;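 note: 0% = DAX-1 cells with DMSO and 100% = cells lacking DAX-1 with DMSO; higher inhibition means more luminescence from relief of DAX-1 repression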
AHR act: AHR activators, primary screen, cell-based, luminescence, luciferase reporter, human; Aryl hydrocarbon receptor (Homo sapiens), P35869; AHR-responsive luciferase reporter cells; activation, % at 5 µM; 320,000 compounds, 2.5% hits; AID 2796, 2010; in the data active = activation above about 47%;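 note: 0% = vehicle wells and 100% = reference agonist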
DAX1 inh-2: DAX1 (NR0B1) inhibitors, primary screen, cell-based, HEK293, Gal4-DAX1, luciferase luminescence; HEK293 Gal4-DAX1 luciferase reporter; 340,000 compounds, 0.99% hits; inhibition, % at 6.75 µM; AID 504766, 2011;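 active = inhibition above the mean over all tested compounds plus 3 SD, cut at about 4.2% in these data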;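 note: 0% = DAX1-transfected cells with DMSO and 100% = empty-vector control cells with DMSO; inhibition shows as a rise in luminescence from relieved DAX1 repression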
hgDAF12 agonist: H. glycines DAF-12 receptor agonists, primary screen, cell-based, luminescence, HEK293, GAL4 fusion, UAS-luciferase; HEK293 GAL4-hgDAF12 UAS-luciferase reporter, agonist luminescence; normalized to butyrate control; activation, % at 6.8 µM; 370,000 compounds, 1.8% hits; AID 687014, 2013;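 active = activation above a cutoff set at the mean of all screened compounds plus 3 SD, cut at about 10% in these data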;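 note: 0% = DMSO wells and 100% = sodium butyrate wells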
DAX1 inh confirm: DAX1 (NR0B1) inhibitors relieving SF-1 repression, confirmation, cell-based, luminescence, HEK293T, full-length DAX-1, SF-1 activated StAR promoter | shares compounds with DAX1 inh-1 | HEK293T StAR-promoter luciferase reporter, SF-1/DAX-1 repression | inhibition, % at 6.8 µM | 2,400 compounds, 87% hits | AID 652134, 2013;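 active = inhibition above the average of every tested compound plus 3 SD, cut at about 3.8% in these data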;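 note: 0% = DAX-1 cells with DMSO and 100% = no DAX-1 control cells with DMSO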
Target sequence (P51843 whole entry, looked up): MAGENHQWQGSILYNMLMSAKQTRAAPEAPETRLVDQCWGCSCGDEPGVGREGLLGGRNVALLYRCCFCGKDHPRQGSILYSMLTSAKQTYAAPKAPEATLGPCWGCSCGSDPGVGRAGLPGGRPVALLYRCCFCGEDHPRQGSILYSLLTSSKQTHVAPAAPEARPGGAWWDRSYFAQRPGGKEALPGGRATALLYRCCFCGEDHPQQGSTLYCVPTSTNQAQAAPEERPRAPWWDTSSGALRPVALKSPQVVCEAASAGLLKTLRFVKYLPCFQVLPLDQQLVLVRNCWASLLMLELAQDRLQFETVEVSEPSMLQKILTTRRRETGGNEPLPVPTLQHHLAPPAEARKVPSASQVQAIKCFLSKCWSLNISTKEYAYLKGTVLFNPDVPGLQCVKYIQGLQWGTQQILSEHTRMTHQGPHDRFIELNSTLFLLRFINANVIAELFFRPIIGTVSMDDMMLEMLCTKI
SF1 AF2mut Luc: StAR reporter signal changes without DAX1, counter-screen for DAX1 inhibitor project, cell-based, luminescence, AF-2 mutant SF-1, transactivation; shares compounds with DAX1 inh-1; HEK293 StAR-luciferase, SF-1 AF2 mutant; inhibition, % at 6.8 µM; 2,400 compounds, 78% hits;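 active = inhibition above the mean of all tested compounds plus 3 SD, cut at about 3% in these data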;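 note: 0% = DAX-1 transfected cells with DMSO and 100% = cells without DAX-1 with DMSO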
LXRb hcDAF ctr: LXR agonists, Gal4 luciferase reporter, confirmation, counter-screen for hcDAF-12 agonist project, cell-based, luminescence, HEK293, H. contortus campaign. shares compounds with hcDAF-12 act. HEK293 Gal4-LXR tk-luc reporter, 24 h; normalized: DMSO 0%, positive control 100%. activation, % at 6.8 µM. 3,400 tested, under 10 active. AID 743027, 2013;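 active = mean percent activation of the reporter above a cutoff set as the average over tested compounds plus their standard deviation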
hcDAF12 conf: H. contortus DAF-12 receptor agonists, confirmation, cell-based, luminescence, HEK293, lit1-tk-luc, triplicate; shares compounds with hcDAF-12 act; HEK293 hcDAF-12 lit1-tk-luc reporter; % of Δ7-dafachronic acid response; 3,400 compounds, 61% hits; activation, % at 6.8 µM;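 active = mean activation across triplicate tests above the threshold derived from the earlier primary screen, cut at about 5.5% in these data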;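 note: 0% = DMSO only wells and 100% = 3 µM Δ7-dafachronic acid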
hgDAF12 ag: H. glycines DAF-12 receptor agonists, confirmation, cell-based, luminescence, HEK293, GAL4-LBD fusion; 3,300 compounds, 80% hits; shares compounds with hgDAF12 agonist; activation, % at 6.8 µM; HEK293 GAL4-hgDAF12 luciferase reporter, agonist mode; percent of butyrate response;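 active = mean activation over triplicate wells above the hit cutoff derived from the earlier primary screen, cut at about 11% in these data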;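 note: 0% = DMSO low control and 100% = 2 mM sodium butyrate high control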
LXR ag 2: LXR agonists, Gal4 luciferase reporter, confirmation, counter-screen for hgDAF-12 agonist project, cell-based, luminescence, HEK293, H. glycines campaign; shares compounds with hgDAF12 agonist; 24 h; activation, % at 6.8 µM; 3,300 tested, under 10 active; AID 743051, 2013;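 active = mean activation of the triplicate above a set limit carried over from the primary screen, none filed active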
An asterisk follows results filed as active. A selection: hits, their analogues and other compounds. The true share with any hit is near 5.7%.

`CC(=O)c1ccc(NC(=O)c2ccc(C)c(Br)c2)cc1` gave ssDAF-12 act -0.3, hcDAF-12 act 5.7*, DAX1 inh-1 4.9*, AHR act -4.6, DAX1 inh-2 3.3, hgDAF12 agonist 16.2*, DAX1 inh confirm 11.9*, SF1 AF2mut Luc 9.4*, hgDAF12 ag 18.2* and LXR ag 2 0.7.
Screening O=C(CC1SC(N2CCCC2)=NC1=O)Nc1ccc(C(=O)Nc2ncccc2O)cc1 (stereo not drawn) returned ssDAF-12 act 0.8, hcDAF-12 act 2.8, DAX1 inh-1 25.3*, AHR act 5.1, DAX1 inh-2 2.6, hgDAF12 agonist 37.7*, DAX1 inh confirm 39.9*, SF1 AF2mut Luc 22.0*, hgDAF12 ag 43.0* and LXR ag 2 0.2.
For CC1=CC(=O)C(C(C)C)=C/C1=N/OC(=O)c1cccc([N+](=O)[O-])c1 the results were ssDAF-12 act 0.3, hcDAF-12 act 2.9, DAX1 inh-1 0.2, AHR act 14.8, DAX1 inh-2 1.6 and hgDAF12 agonist -3.6.
Cc1ccnc(NC(=O)COc2ccccc2[N+](=O)[O-])c1 was read as ssDAF-12 act 1.1*, hcDAF-12 act 7.4*, DAX1 inh-1 4.9*, DAX1 inh-2 0.4, hgDAF12 agonist 14.3*, DAX1 inh confirm 12.5*, SF1 AF2mut Luc 5.2*, LXRb hcDAF ctr 1.3, hcDAF12 conf 4.1, hgDAF12 ag 11.5* and LXR ag 2 0.9.
Screening N#CCCN(C(=O)COC(=O)C1CCN(S(=O)(=O)c2cccs2)CC1)c1ccccc1 returned ssDAF-12 act -1.6, hcDAF-12 act 1.0, DAX1 inh-1 0.2, AHR act -0.5, DAX1 inh-2 1.5 and hgDAF12 agonist -1.4.
Nc1c(N(CCC2=CCCCC2)C(=O)c2ccccc2F)c(=O)[nH]c(=O)n1Cc1ccccc1 was read as ssDAF-12 act -0.2, hcDAF-12 act -0.5, DAX1 inh-1 -0.6, AHR act 3.6, DAX1 inh-2 0.7 and hgDAF12 agonist 0.7.
